Only a selection was taken, and hits are over-represented in it overall.
Methyltransferases = Primary Screen for Target Class Profiling of Small Molecule Inhibitors of Methyltransferases | purified enzyme, MTase-Glo SAH luminescence; hits give low values | calls only at 40 µM | 25,000 tested, 3.9% active; call rule not given here
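Each enzyme was assayed with SAM and its substrate. SAH formation detected by MTase-Glo luminescence; single-point 40 uM screen[…].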
MTase-Glo counter = Counterscreen for Target Class Profiling of Small Molecule Inhibitors of Methyltransferases. shares compounds with Methyltransferases. MTase-Glo coupled enzymes, SAH conversion luminescence, no MTase. Potency, µM (titrated, usually from 57.3 µM), for the others: at the top dose activity change, negative = inhibition, most hits filed as inhibitors. 180 tested, 6% active. AID 1745851, 2022; active = well fitted inhibition curve with a large enough effect; also: potency is read from the fitted curve at half-maximal effect
Starred values were filed as active, the others as inactive; i = inactive; + = active, no number; [ ] = remark or other dose. % is scaled to controls: 0 for no effect and ±100 for the full control effect.

SMILES | Methyltransferases | others
O=C(c1ccccc1)N1CC2(CCCN2Cc2cccnc2)Cc2ccccc21 (centres undefined) | i
O=C(Cn1nc2c(cc1=O)CCCCC2)Nc1nnc(C2CCCO2)s1 (centres undefined) | i
CC1(C(=O)NC2CCCCCC2)Cn2c(c(-n3cccc3)c3cc(F)ccc32)C(=O)N1Cc1cccc(F)c1 (centres undefined) | i
CC(C)Cn1c(=O)c2ccc(C(=O)NC(C)C)cc2n2c(=O)n(CC(=O)NC3CCCCC3)nc12 | i
CN(C)C[C@H]1C[C@@H](CO)CN(C(=O)c2csc(Cc3ccccc3)n2)C1 | i
COc1ccc(OCc2cc(C(=O)NC(CO)C(C)C)no2)c2ccccc12 (centres undefined) | + | MTase-Glo counter=2.3%
COc1cccc(N2CCN(c3ccc4nnc(CCC(=O)N5CCN(c6ccc(F)cc6)CC5)n4n3)CC2)c1 | i
Cn1cc(-c2ccc3c(n2)CN(Cc2ccc(F)cc2)C(=O)CO3)cn1 | i
COc1cccc(OC)c1-c1cc(C(=O)N[C@@H](CC(C)C)C(=O)O)nn1-c1ccnc2cc(Cl)ccc12 | i
CCN1CCCCC12Cc1ccccc1CN(S(=O)(=O)c1ccccc1)C2 (centres undefined) | i
Cc1cc(C)cc(NC(=O)Cn2nc3n(CC(C)C)c(=O)c4ccccc4n3c2=O)c1 | i
COc1ccccc1CNC(=O)C1(C)Cn2c(cc3ccccc32)C(=O)N1Cc1ccccc1Cl (centres undefined) | i
COc1cccc(NC(=O)CSc2nnc3[nH]c(=O)c(C)nn23)c1 | i
COC(=O)c1nc(NC(=O)Cn2nc3c(cc2=O)CCCC3)sc1C(C)C | + | MTase-Glo counter=-1.1%
Cc1c(Cl)cccc1NC(=O)Cn1c(=O)nc(N(C)c2ccccc2)c2ccccc21 | i
CCCC1c2ccc(C)n2CCN1C(=O)Nc1ccc(C)c(C)c1 (centres undefined) | i
COCCCN1C(=O)c2nc3ccccc3n2CC1(C)C(=O)NC1CCCCCC1 (centres undefined) | i
O=C(Cn1nc(-c2ccccc2)c2ccccc21)N1CCN(c2ccccc2F)CC1 | i
O=C(OCc1ccccc1)N1CCOCC12CCN(Cc1c[nH]c3ccccc13)CC2 | + | MTase-Glo counter=3.0%[85.7 µM]
CN1C(=O)c2cc(C(=O)NCCc3ccco3)nn2CC1(C)C(=O)NCc1ccccc1 (centres undefined) | i
CN(Cc1ccccc1)C1(C(=O)NC2CCC(O)CC2)Cc2ccccc2C1 (centres undefined) | + | MTase-Glo counter=-24.4%
O=C(c1ccccc1F)N1CCn2ncc(C(=O)N3CCOCC3)c2C1 | i
O=C(Cc1ccc(-c2ccccc2)cc1)NC1CCC1 | i
COc1cccc(CN2CCCC3(CNc4ccccc4[S+](=O)([O-])N3)C2)c1 (centres undefined) | + | MTase-Glo counter=-4.8%
CC1(CO)CCCC2(C)C3COC(=O)C3=CC(O)C12 (centres undefined) | i
SMILES | Methyltransferases | others
COCCNC(=O)CCc1nnc2n(Cc3ccccc3)c(=O)c3ccccc3n12 | i
C[S+](=O)([O-])N1CCC(Cn2ccc3c(N4CCOCC4)nc(-c4cccc5[nH]ncc45)cc32)CC1 | + | MTase-Glo counter=3.8%
O=C1OCC2(CCN(Cc3c[nH]c4ccccc34)C2)N1Cc1ccccc1 (centres undefined) | i
CCc1ccc(CN2C(=O)c3ccc(-c4ccccc4)n3CC2(C)C(=O)NC2CCC(C)CC2)cc1 (centres undefined) | i
COc1cccc(-c2ccc(C(=O)N3CCC(NC(=O)N(C)C)CC3)cc2)c1 | i
OC1CC(c2cc(N3CCC(c4nc5ccccc5[nH]4)CC3)ncn2)C1 (centres undefined) | i
COc1ccc(N2C(=O)c3cc4sccc4n3CC2(C)C(=O)NC2CCC(C)CC2)cc1Cl (centres undefined) | i
CN1CCCN(C(=O)c2ccccc2F)c2ccccc21 | i
CCCn1c(C)cnc1C1CCN(S(=O)(=O)c2cn(C)cn2)C1 (centres undefined) | i
CC1(C(=O)NC2CCCCCC2)Cn2c(ccc2-c2ccco2)C(=O)N1Cc1ccccn1 (centres undefined) | i
O=C(c1ccc(C(F)(F)F)cc1)N1CCCC(C(=O)N2CCC(c3nc4ccncc4[nH]3)CC2)C1 (centres undefined) | + | MTase-Glo counter=1.6%
CCN1C(=O)c2cc(C(=O)N3CCN(c4cc(C)ccc4C)CC3)nn2CC1(C)C(=O)NC1CCCC1 (centres undefined) | i
O=C(CCc1nnc2n(CCc3ccccc3)c(=O)c3ccccc3n12)NCCCN1CCCC1=O | i

Screening results (PubChem BioAssay)
